Measured values taken from PubChem BioAssay (EPA / NIEHS).
Inconclusive results are not listed. Some compounds were tested as several samples or in several runs, with calls that do not always agree. Calls of active or inactive are those of the source. The calls were made as follows, unless noted: active = hit-call score of the fitted dose curve at least 0.9, where 1 is the maximum; inactive = score below 0.9.

Key:
[1] = read-out: succinate dehydrogenase complex iron sulfur subunit B (SDHB), SDHB (gene 6390); assay: LTEA_HepaRG_SDHB: Life Technologies and Expression Analysis (LTEA) Assay for succinate dehydrogenase complex iron sulfur subunit B (SDHB) using HepaRG (AID 2283528); settings: mRNA level, 48 h; actives raise or lower the signal
Procedure, shortened: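 HepaRG, 48 h exposure, 8-pt half-log series from 100 uM in 0.5% DMSO, duplicates. Readout: SDHB mRNA by Fluidigm qRT-PCR vs housekeeping genes; bidirectional fit relative to DMSO.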

[2] = read-out: Signal transducer and activator of transcription 3 (Homo sapiens) (UniProt P40763); assay: LTEA_HepaRG_STAT3: Life Technologies and Expression Analysis (LTEA) Assay for Signal transducer and activator of transcription (STAT3) using HepaRG (AID 2283529); settings: mRNA level, 48 h; actives raise or lower the signal
Procedure, shortened: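 HepaRG, 48 h exposure, 8-pt half-log series (top 100 uM), 0.5% DMSO vehicle, duplicates. Readout: STAT3 transcript by Fluidigm qRT-PCR, housekeeping-normalized; bidirectional fit vs DMSO baseline.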

[3] = read-out: solute carrier (SLCO1B1), SLCO1B1 (gene 10599); assay: LTEA_HepaRG_SLCO1B1: Life Technologies and Expression Analysis (LTEA) Assay for solute carrier (SLCO1B1) using HepaRG (AID 2283530); settings: mRNA level, 48 h; actives raise or lower the signal
Procedure, shortened: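 Gain or loss of SLCO1B1 mRNA is fitted against the 0.5% DMSO vehicle in human HepaRG liver cells treated 48 h at up to 100 uM in half-log steps. Expression comes from qRT-PCR normalized to endogenous controls.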

[4] = read-out: sulfotransferase 2A1 (SULT2A1), SULT2A1 (gene 6822); assay: LTEA_HepaRG_SULT2A1: Life Technologies and Expression Analysis (LTEA) Assay for sulfotransferase 2A1 (SULT2A1) using HepaRG (AID 2283531); settings: mRNA level, 48 h; actives raise or lower the signal
Procedure, shortened: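 Cells were plated and cultured 48 h, switched to serum-free induction medium, then dosed in duplicate for 48 h (8 concentrations, max 100 uM). RNA was isolated and SULT2A1 expression measured by qRT-PCR; gain or loss of signal fitted relative to DMSO.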

[5] = read-out: Transforming Growth Factor (TGFA), TGFA (gene 7039); assay: LTEA_HepaRG_TGFA: Life Technologies and Expression Analysis (LTEA) Assay for Transforming Growth Factor (TGFA) using HepaRG (AID 2283532); settings: mRNA level, 48 h; actives raise or lower the signal
Procedure, shortened: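 qRT-PCR read-out of TGFA transcript, normalized to three housekeeping genes, fitted bidirectionally against 0.5% DMSO baseline. Human HepaRG cultures received chemicals for 48 h at eight half-log concentrations, top 100 uM.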

[6] = read-out: Transforming Growth Factor (TGFB1), TGFB1 (gene 7040); assay: LTEA_HepaRG_TGFB1: Life Technologies and Expression Analysis (LTEA) Assay for Transforming Growth Factor (TGFB1) Transporter using HepaRG (AID 2283533); settings: mRNA level, 48 h; actives raise or lower the signal
Procedure, shortened: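 Expression change of TGFB1 in human HepaRG cells is measured after a 48 h chemical exposure, up to 100 uM in 0.5% DMSO vehicle. Curves are fitted in both directions relative to the DMSO baseline.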

TIMP1, TIMP1 (gene 7076) = assay: LTEA_HepaRG_TIMP1: Life Technologies and Expression Analysis (LTEA) Assay for TIMP1 using HepaRG (AID 2283534); settings: mRNA level, 48 h; actives raise or lower the signal
Procedure, shortened: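 We dosed human liver HepaRG cultures for 48 hours with up to 100 uM test chemical and measured TIMP1 expression by qRT-PCR. Activity in either direction is fitted relative to the 0.5% DMSO vehicle.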

[7] = read-out: Tumor necrosis factor receptor 1 (TNFRSF1A), TNFRSF1A (gene 7132); assay: LTEA_HepaRG_TNFRSF1A: Life Technologies and Expression Analysis (LTEA) Assay for Tumor necrosis factor receptor 1 (TNFRSF1A) using HepaRG (AID 2283535); settings: mRNA level, 48 h; actives raise or lower the signal
Procedure, shortened: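 Expression of TNFRSF1A in human HepaRG liver cells was measured by qRT-PCR 48 h after chemical dosing (maximum 100 uM). Bidirectional curve fitting used 0.5% DMSO as baseline.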

[8] = read-out: Thyroid Hormone Responsive (THRSP), THRSP (gene 7069); assay: LTEA_HepaRG_THRSP: Life Technologies and Expression Analysis (LTEA) Assay for Thyroid Hormone Responsive (THRSP) using HepaRG (AID 2283536); settings: mRNA level, 48 h; actives raise or lower the signal
Procedure, shortened: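 qRT-PCR read-out (Fluidigm TaqMan), housekeeping-normalized (ACTB/GAPDH/POLR2A). HepaRG, 48 h chemical exposure, 8-pt half-log series from 100 uM in 0.5% DMSO, duplicates. Bidirectional curve fit vs 0.5% DMSO baseline.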

[9] = read-out: Cellular tumor antigen p53 (Homo sapiens) (UniProt P04637); assay: LTEA_HepaRG_TP53: Life Technologies and Expression Analysis (LTEA) Assay for Tumor Protein P53 (TP53) using HepaRG (AID 2283537); settings: mRNA level, 48 h; actives raise or lower the signal
Procedure, shortened: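 HepaRG, 48 h exposure, top 100 uM, half-log 8-point, 0.5% DMSO vehicle, duplicates. Read: TP53 mRNA by TaqMan qRT-PCR, normalised to ACTB/GAPDH/POLR2A; bidirectional fit vs DMSO.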

[10] = read-out: UDP glucuronosyltransferase (UGT1A1), UGT1A1 (gene 54658); assay: LTEA_HepaRG_UGT1A1: Life Technologies and Expression Analysis (LTEA) Assay for UDP glucuronosyltransferase (UGT1A1) using HepaRG (AID 2283538); settings: mRNA level, 48 h; actives raise or lower the signal
Procedure, shortened: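 mRNA induction or loss of UGT1A1, by TaqMan qRT-PCR, in duplicate HepaRG wells after 48 h exposure to half-log dilutions topping at 100 uM; DMSO (0.5%) served as baseline.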

[11] = read-out: UDP glucuronosyltransferase (UGT1A6), UGT1A6 (gene 54578); assay: LTEA_HepaRG_UGT1A6: Life Technologies and Expression Analysis (LTEA) Assay for UDP glucuronosyltransferase (UGT1A6) using HepaRG (AID 2283539); settings: mRNA level, 48 h; actives raise or lower the signal
Procedure, shortened: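 Endpoint is UGT1A6 transcript induction or loss in a human liver cell line, quantified by TaqMan qRT-PCR 48 h after dosing. Concentrations ran from 100 uM downward in half-log steps in 0.5% DMSO; activity was fitted in both directions versus vehicle.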

[12] = read-out: X-box binding protein 1 (XBP1), XBP1 (gene 7494); assay: LTEA_HepaRG_XBP1: Life Technologies and Expression Analysis (LTEA) Assay for X-box binding protein 1 (XBP1) using HepaRG (AID 2283540); settings: mRNA level, 48 h; actives raise or lower the signal
Procedure, shortened: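 Human HepaRG monolayers receive test chemical for 48 h across an eight-point half-log series starting at 100 uM. XBP1 mRNA gain or loss is scored against DMSO by qRT-PCR.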

[13] = LTEA_HepaRG_LDH_cytotoxicity: Cytotoxicity Assessment in the Life Technologies and Expression Analysis (LTEA) Assay (AID 2283563; active = hit-call score of the fitted dose curve at least 0.9, where 1 is the maximum;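 as to AC50: LDH activity released into spent culture medium as a marker of cell death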)
Procedure, shortened: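 Human HepaRG hepatic cells are treated with test chemicals for 48 h at up to 100 uM in 0.5% DMSO. Cytotoxicity is scored from medium LDH against the vehicle control.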

[14] = TOX21_p53_BLA_p2_viability: Viability Assessment in the Tox21 HCT-116 p53 Agonism Beta-lactamase Assay, Phase 2 (AID 2283591; active = hit-call score of the fitted dose curve at least 0.9, where 1 is the maximum;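 also: compound exposure lasted 16 h at 37 °C; actives lower the ATP signal meaning cytotoxicity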)
Procedure, shortened: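 HCT116 p53-bla cells, 4000/well, dosed after 5 h plating (217-fold dilution of DMSO stocks) and incubated 16 h at 37C. Viability taken as cellular ATP by CellTiter-Glo luminescence after 30 min RT; signal loss marks cytotoxicity.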

[15] = biological target: Cellular tumor antigen p53 (Homo sapiens) (UniProt P04637); assay: TOX21_p53_BLA_p2_ratio: Tox21 HCT-116 p53 Agonism Beta-lactamase Assay, Ratio, Phase 2 (AID 2283592; active = hit-call score of the fitted dose curve at least 0.9, where 1 is the maximum)
Procedure, shortened: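 Cleaved-to-uncleaved substrate ratio (460 vs 530 nm) measured in HCT116 cells with an inducible beta-lactamase reporter linked to p53 activity. Compounds incubated 16 h at 37C before 2 h room-temperature CCF4-AM loading.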

[16] = TOX21_p53_BLA_p3_viability: Viability Assessment in the Tox21 HCT-116 p53 Agonism Beta-lactamase Assay, Phase 3 (AID 2283593; active = hit-call score of the fitted dose curve at least 0.9, where 1 is the maximum;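 also: cells exposed to compound for 16 h before reading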)
Procedure, shortened: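 HCT116 cells, 4000/well, dosed 5 h after plating by pin transfer (217-fold dilution from DMSO stock) and incubated 16 h at 37C, 5% CO2. Viability read as ATP luminescence with CellTiter-Glo after 30 min at room temperature.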

[17] = biological target: Cellular tumor antigen p53 (Homo sapiens) (UniProt P04637); assay: TOX21_p53_BLA_p3_ratio: Tox21 HCT-116 p53 Agonism Beta-lactamase Assay, Ratio, Phase 3 (AID 2283596; active = hit-call score of the fitted dose curve at least 0.9, where 1 is the maximum)
Procedure, shortened: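 Cells were seeded at 4000/well, rested 5 h at 37C, then dosed with DMSO compound solutions (217-fold dilution) for 16 h. CCF4-AM substrate was loaded for 2 h at room temperature, and the 460/530 nm emission ratio was fitted for gain of signal versus DMSO.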

[18] = TOX21_p53_BLA_p4_viability: Viability Assessment in the Tox21 HCT-116 p53 Agonism Beta-lactamase Assay, Phase 4 (AID 2283597; active = hit-call score of the fitted dose curve at least 0.9, where 1 is the maximum;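 also: hits lower the luminescence signal meaning cytotoxicity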)
Procedure, shortened: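 Viability is taken as cellular ATP: after 16 h compound exposure of HCT116 cells and a 2 h room-temperature CCF4-AM substrate step, CellTiter-Glo reagent is added and luminescence is measured 30 min later.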

[19] = ATG_XTT_Cytotoxicity: Cytotoxicity Assessment in the Attagene TRANS-FACTORIAL HepG2 Assay (AID 2283584; active = hit-call score of the fitted dose curve at least 0.9, where 1 is the maximum)
Procedure, shortened: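 Transfect HepG2 with GAL4-UAS reporter units, dose compound, incubate 24 h, then measure viable cell number by XTT. Fit concentration response against DMSO baseline.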

Measured: AC50

Chain of Cellular tumor antigen p53 (Homo sapiens) (P04637 whole entry, looked up): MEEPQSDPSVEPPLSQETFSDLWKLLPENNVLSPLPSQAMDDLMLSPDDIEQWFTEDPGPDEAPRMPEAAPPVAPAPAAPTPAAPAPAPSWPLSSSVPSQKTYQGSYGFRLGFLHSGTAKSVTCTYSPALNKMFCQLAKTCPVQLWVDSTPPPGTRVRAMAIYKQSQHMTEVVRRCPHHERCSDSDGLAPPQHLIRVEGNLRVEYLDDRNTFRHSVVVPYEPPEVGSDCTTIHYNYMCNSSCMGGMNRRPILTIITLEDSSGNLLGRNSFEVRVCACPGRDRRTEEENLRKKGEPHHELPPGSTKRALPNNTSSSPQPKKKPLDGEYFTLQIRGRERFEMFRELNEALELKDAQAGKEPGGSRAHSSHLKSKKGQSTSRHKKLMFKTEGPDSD
Chain of Signal transducer and activator of transcription 3 (Homo sapiens) (P40763 whole entry, looked up): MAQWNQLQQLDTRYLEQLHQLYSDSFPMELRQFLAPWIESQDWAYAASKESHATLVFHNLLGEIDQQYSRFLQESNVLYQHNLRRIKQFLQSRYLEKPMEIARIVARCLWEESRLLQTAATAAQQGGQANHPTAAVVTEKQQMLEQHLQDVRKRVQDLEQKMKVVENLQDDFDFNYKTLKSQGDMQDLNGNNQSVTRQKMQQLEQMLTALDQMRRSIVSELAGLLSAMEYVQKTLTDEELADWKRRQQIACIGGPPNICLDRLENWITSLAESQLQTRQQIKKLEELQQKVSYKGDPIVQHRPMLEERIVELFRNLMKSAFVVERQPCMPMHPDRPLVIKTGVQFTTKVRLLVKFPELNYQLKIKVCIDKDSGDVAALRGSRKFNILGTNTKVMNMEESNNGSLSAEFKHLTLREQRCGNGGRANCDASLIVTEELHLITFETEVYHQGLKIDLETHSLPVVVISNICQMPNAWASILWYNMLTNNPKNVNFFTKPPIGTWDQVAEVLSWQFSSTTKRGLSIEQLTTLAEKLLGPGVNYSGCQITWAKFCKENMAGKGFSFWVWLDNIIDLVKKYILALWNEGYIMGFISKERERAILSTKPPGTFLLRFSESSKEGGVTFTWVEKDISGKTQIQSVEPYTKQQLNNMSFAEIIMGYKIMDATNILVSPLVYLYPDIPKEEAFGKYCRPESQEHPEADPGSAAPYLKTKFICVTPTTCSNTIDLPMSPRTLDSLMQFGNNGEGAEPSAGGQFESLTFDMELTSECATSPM

COCCOC[C@H](CC1(C(=O)NC2CCC(C(=O)O)CC2)CCCC1)C(=O)Oc1ccc2c(c1)CCC2 (stereo not given in full)
inactive: [1] | [2] | [3] | [4] | [5] | [6] | TIMP1, TIMP1 (gene 7076) | [7] | [8] | [9] | [10] | [11] | [12] | [13] | [14] | [15] | [16] | [17] | [18]

CC1(C)NC(=O)NC1=O
inactive: [1] | [2] | [3] | [4] | [5] | [6] | TIMP1, TIMP1 (gene 7076) | [7] | [8] | [9] | [10] | [12] | [13] | [19] | [14] | [15] | [16] | [17] | [18]

Nc1ccccc1N
inactive: [2] | TIMP1, TIMP1 (gene 7076) | [14] | [15] | [16] | [17] | [18]
active: [1] 85.1 µM | [3] 69.5 µM | [4] 85.9 µM | [5] 50 µM | [6] 29.6 µM | [7] 50 µM | [8] 50 µM | [9] 50 µM | [10] 85 µM | [11] 75.8 µM | [12] 88.2 µM | [13] 68.6 µM | [17] 68.5 µM | [18] 23 µM

Cc1ccc(C)c(C)c1
inactive: [1] | [2] | [3] | [4] | [5] | [6] | TIMP1, TIMP1 (gene 7076) | [7] | [8] | [9] | [10] | [11] | [12] | [13] | [19] | [14] | [15] | [16] | [17]

Cc1ccc(N(C)C)cc1
active: [10] 26.6 µM
inactive: [1] | [2] | [3] | [4] | [5] | [6] | TIMP1, TIMP1 (gene 7076) | [7] | [8] | [9] | [11] | [13] | [14] | [15] | [16] | [17] | [18]

CCCCCCCCCCC
inactive: [1] | [2] | [3] | [4] | [5] | [6] | TIMP1, TIMP1 (gene 7076) | [7] | [8] | [9] | [10] | [11] | [13] | [19] | [14] | [15] | [17]

CNCc1cc(F)ccc1Oc1ccc(Cl)c(Cl)c1
inactive: [1] | [2] | [5] | [6] | TIMP1, TIMP1 (gene 7076) | [7] | [8] | [9] | [15] | [16] | [17] | [18]
active: [3] 82.6 µM | [4] 84.2 µM | [10] 82.8 µM | [11] 74 µM | [13] 81.7 µM
